Our source for the composite z-score and z-score values is PubChem BioAssay.

Activity calls are given as the source filed them.

Test [1] has as its system Plasmodium falciparum Sir2 (PF13_0152, Sir2A). Description: Plasmodium falciparum Sir2A binding compounds – biochemical, small-molecule microarray, 635 nm fluorescence, primary screen (AID 1098).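 Note: score merges spot fluorescence intensity with its signal-to-noise ratio.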 The conditions noted are these: fluorescence 635 nm, higher = more signal.
Test [2] is described as follows: probe aDKK1 binding to arrayed compounds – biochemical, biotinylated probe, 635/667 nm fluorescence, primary screen (AID 1099).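 Note: score merges 667nm spot fluorescence with signal to noise across triplicate slides.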 The note with it: small-molecule microarray, higher = more signal.
A short description of test [3]: probe aCHRDL2 binding to arrayed compounds – biochemical, biotinylated probe, 635/667 nm fluorescence, primary screen (AID 1100). The conditions noted are these: small-molecule microarray, higher = more signal.
Test [4] is described as follows: change in splice reporter luminescence, either direction, cell-based, HEK293, spliceosome inhibition project, primary screen (AID 1101).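 Note: HEK293 cells carrying a splicing-competent luciferase reporter gene; test concentration not given here.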 The note with it: HEK293 splicing luciferase reporter, 24 h, higher = more signal, called active from +8 up or from −8 down.
The target in test [5] is Fibroblast growth factor 10 (Homo sapiens) (UniProt O15520). Description: compounds binding fibroblast growth factor 10 – biochemical, small-molecule microarray, 635 nm fluorescence, primary screen (AID 1102). The conditions noted are these: FGF10 binding, fluorescence 635 nm, higher = more signal.
Sequence of Fibroblast growth factor 10 (Homo sapiens) (O15520 whole entry, looked up): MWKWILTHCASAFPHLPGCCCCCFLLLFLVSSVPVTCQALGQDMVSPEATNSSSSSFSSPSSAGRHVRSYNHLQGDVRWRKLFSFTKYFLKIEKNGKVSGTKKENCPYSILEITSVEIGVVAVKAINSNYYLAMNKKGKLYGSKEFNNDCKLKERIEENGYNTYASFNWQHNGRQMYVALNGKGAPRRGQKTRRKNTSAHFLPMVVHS
Test [6] relates to glycogen synthase kinase-3 (GSK3A per assay name; protocol says GSK3B). Description: compounds binding glycogen synthase kinase-3 – biochemical, small-molecule microarray, 635 nm fluorescence, GSK3A, primary screen (AID 1103). Note: the record names both GSK3A and GSK3B. The conditions noted are these: fluorescence 635 nm, higher = more signal.
For test [7], the target named is Epidermal growth factor receptor (Homo sapiens) (UniProt P00533). Description: compounds binding epidermal growth factor receptor – biochemical, small-molecule microarray, 635 nm fluorescence, primary screen (AID 1104).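 Note: score merges 667 nm emission intensity with spot signal to noise over triplicate slides.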 The note with it: EGFR binding, higher = more signal.
Sequence of Epidermal growth factor receptor (Homo sapiens) (P00533 whole entry, looked up): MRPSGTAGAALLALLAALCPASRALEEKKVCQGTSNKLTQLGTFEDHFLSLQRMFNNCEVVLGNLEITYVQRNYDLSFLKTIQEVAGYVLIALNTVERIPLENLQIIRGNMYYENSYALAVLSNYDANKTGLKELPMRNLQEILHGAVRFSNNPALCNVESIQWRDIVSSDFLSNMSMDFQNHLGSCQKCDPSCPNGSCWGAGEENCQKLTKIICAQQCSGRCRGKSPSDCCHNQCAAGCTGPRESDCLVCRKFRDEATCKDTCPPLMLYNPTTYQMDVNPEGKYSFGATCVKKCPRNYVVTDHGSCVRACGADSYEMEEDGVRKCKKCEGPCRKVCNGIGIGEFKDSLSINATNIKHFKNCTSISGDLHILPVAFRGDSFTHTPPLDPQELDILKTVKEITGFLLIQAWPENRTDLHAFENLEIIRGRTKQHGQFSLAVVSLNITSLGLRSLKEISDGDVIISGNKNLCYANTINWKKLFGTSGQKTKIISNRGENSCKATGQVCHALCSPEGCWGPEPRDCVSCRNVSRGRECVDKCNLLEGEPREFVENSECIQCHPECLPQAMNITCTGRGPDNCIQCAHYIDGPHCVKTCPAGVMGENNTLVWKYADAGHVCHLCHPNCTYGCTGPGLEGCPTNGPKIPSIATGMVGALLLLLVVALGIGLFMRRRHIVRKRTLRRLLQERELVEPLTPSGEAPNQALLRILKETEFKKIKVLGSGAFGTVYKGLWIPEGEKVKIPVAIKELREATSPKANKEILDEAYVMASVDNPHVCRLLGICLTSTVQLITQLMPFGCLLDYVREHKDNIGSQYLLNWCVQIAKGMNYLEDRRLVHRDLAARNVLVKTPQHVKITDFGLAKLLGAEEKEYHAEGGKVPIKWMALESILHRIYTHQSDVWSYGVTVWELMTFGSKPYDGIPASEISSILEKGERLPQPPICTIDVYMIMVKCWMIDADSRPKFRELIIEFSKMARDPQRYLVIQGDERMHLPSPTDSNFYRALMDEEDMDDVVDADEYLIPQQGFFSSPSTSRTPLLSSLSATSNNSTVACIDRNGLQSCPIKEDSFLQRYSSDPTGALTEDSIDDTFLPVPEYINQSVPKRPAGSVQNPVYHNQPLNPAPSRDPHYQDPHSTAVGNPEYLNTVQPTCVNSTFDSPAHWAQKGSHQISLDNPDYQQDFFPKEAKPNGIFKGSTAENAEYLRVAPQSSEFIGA
Test [8] deals with Follistatin-related protein 3 (Homo sapiens) (UniProt O95633). Description: compounds binding follistatin-related protein 3 – biochemical, small-molecule microarray, 635 nm fluorescence, primary screen (AID 1105).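 Note: score merges emission near 667 nm and signal to noise per printed spot across three slides.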 The note with it: FSTL3 binding, higher = more signal.
Sequence of Follistatin-related protein 3 (Homo sapiens) (O95633 whole entry, looked up): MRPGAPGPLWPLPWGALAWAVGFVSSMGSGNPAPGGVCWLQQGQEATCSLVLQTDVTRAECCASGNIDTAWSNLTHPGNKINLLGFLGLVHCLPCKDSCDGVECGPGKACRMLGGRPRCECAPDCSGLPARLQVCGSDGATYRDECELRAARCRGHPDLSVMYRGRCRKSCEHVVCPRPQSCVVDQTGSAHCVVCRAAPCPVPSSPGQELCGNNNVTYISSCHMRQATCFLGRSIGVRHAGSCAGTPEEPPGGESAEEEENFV
Test [9] has as its target Dickkopf-related protein 1 (Homo sapiens) (UniProt O94907). Description: small molecules binding DKK1 protein – biochemical, small-molecule microarray, 635 nm fluorescence scan, primary screen (AID 1106).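 Note: score merges emission near 667 nm with signal to noise over three replicate slides.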 The note with it: higher = more signal.
Test [10] concerns Inhibin beta A chain (activin A). Description: small molecules binding activin A – biochemical, small-molecule microarray, 635 nm fluorescence scan, primary screen (AID 1107).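 Note: mouse activin A protein probed at 4.33 µg/mL on printed slides; score merges bound-protein fluorescence near 667 nm with spot signal-to-noise.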 The note with it: INHBA, higher = more signal.
Test [11] concerns Human papillomavirus type 1a protein E7 (residues 44-93). Description: small molecules binding HPV E7 44-93 – biochemical, small-molecule microarray, residues 44-93, 635 nm fluorescence, primary screen (AID 1108).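 Note: E7 fragment applied at 1 µg/mL in TBST for 1 h at 4 C; score combines spot fluorescence with its signal to noise ratio.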 The conditions noted are these: fluorescence 635 nm, higher = more signal.
Test [12] in a line: hepatitis C replication reporter changes, two-sided – Huh7 cells, luciferase reporter, HCV replication inhibitor project, primary screen (AID 1109).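 Note: huh7 hepatoma cells harbouring a luciferase neomycin HCV replicon reporter; luciferase luminescence as measure of HCV replicon replication; test concentration not given here.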 The conditions noted are these: Huh7 HCV replicon luciferase reporter, 48 h; higher = more signal. (In general: In a reporter assay the amount or activity of a reporter protein is the signal.)
Test [13] addresses Left-right determination factor 2 (Homo sapiens) (UniProt O00292). Description: small molecules binding LEFTY2 protein – biochemical, small-molecule microarray, 635 nm fluorescence scan, primary screen (AID 1110). The note with it: higher = more signal.
Test [14] addresses Calmodulin-1 (Homo sapiens) (UniProt P0DP23). Description: small molecules binding calmodulin-1 with EGTA – biochemical, small-molecule microarray, Cy5-labelled CALM1, profiling panel (AID 1111).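 Note: labelled calmodulin applied in Tris saline Tween buffer holding calcium plus EGTA and DTT.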 The conditions noted are these: Cy5-CALM1 binding fluorescence, higher = more signal.
The target is the same in test [15]. Description: small molecules binding Ca-loaded calmodulin-1 – biochemical, small-molecule microarray, Cy5-labelled CALM1, plus calcium, artefact control for SMM control-protein annotation, profiling panel (AID 1112).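 Note: score merges spot fluorescence with signal to noise from triplicate slides.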 The conditions noted are these: Cy5-CALM1 binding fluorescence, higher = more signal.
Test [16] in a line: probe aWnt5a binding to arrayed compounds – biochemical, biotinylated probe, 635/667 nm fluorescence, primary screen (AID 1113).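 Note: score merges 667 nm fluorescence intensity with signal-to-noise per printed feature.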 The note with it: small-molecule microarray, higher = more signal.
Test [17] can be described thus: probe aShh binding to arrayed compounds – biochemical, biotinylated probe, 635/667 nm fluorescence, primary screen (AID 1114).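 Note: probe is biotin-labelled aShh protein from a stem cell growth factor screen; measures binding of labelled protein to compounds printed on the slide; score merges feature fluorescence at 667 nm with signal-to-noise.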 The note with it: small-molecule microarray, higher = more signal.
A short description of test [18]: probe aNog binding to arrayed compounds – biochemical, biotinylated probe, 635/667 nm fluorescence, primary screen (AID 1115).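 Note: probe is biotinylated aNog protein used at 0.15 µg/mL for 1 h at 4 C; z-score combines 667 nm fluorescence of each spot with its signal to noise.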 The note with it: small-molecule microarray, higher = more signal.
Test [19] deals with Torsin-1A-interacting protein 1 (Homo sapiens) (UniProt Q5JTV8). Description: compound microarray binding of lysate hLAP1 – cell lysate, small-molecule microarray, COS7 lysate, 635/667 nm fluorescence, primary screen (AID 1116). The conditions noted are these: 635 nm fluorescence, higher = more signal.
Sequence of Torsin-1A-interacting protein 1 (Homo sapiens) (Q5JTV8 whole entry, looked up): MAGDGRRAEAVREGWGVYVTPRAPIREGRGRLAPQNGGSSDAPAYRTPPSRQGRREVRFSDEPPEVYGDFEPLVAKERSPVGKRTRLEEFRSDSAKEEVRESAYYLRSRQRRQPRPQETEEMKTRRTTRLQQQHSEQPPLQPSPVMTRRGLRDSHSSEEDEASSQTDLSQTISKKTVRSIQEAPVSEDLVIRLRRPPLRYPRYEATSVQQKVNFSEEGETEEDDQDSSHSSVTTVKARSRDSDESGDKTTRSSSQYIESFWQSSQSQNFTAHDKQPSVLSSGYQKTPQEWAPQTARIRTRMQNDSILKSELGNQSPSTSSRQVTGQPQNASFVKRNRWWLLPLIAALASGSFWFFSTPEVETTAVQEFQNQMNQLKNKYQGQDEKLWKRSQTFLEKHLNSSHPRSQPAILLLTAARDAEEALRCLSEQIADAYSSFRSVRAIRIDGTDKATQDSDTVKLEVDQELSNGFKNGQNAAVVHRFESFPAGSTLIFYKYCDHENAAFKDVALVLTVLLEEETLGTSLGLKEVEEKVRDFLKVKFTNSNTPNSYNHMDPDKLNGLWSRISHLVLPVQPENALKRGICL
Test [20] deals with Alpha-bungarotoxin (Bungarus multicinctus) (UniProt P60615). Description: compounds binding labelled alpha-BTX control protein – biochemical, small-molecule microarray, Alexa647 label, 635/667 nm fluorescence, artefact control for SMM control protein annotation, profiling panel (AID 1117). The conditions noted are these: alpha-BTX-A647 binding fluorescence, higher = more signal.
Sequence of Alpha-bungarotoxin (Bungarus multicinctus) (P60615 whole entry, looked up): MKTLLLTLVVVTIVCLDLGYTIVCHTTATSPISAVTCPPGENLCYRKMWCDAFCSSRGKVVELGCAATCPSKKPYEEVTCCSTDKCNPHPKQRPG

Sequence of Left-right determination factor 2 (Homo sapiens) (O00292 whole entry, looked up): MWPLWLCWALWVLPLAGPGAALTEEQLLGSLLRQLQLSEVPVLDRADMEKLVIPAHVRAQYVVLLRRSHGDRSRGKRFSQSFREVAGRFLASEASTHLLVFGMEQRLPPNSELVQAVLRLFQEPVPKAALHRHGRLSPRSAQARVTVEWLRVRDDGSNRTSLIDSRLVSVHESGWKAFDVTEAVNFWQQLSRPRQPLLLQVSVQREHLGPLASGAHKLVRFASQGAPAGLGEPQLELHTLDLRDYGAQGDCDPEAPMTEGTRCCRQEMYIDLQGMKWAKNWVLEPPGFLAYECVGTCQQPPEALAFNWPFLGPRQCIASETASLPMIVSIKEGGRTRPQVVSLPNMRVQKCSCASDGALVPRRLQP
Sequence of Dickkopf-related protein 1 (Homo sapiens) (O94907 whole entry, looked up): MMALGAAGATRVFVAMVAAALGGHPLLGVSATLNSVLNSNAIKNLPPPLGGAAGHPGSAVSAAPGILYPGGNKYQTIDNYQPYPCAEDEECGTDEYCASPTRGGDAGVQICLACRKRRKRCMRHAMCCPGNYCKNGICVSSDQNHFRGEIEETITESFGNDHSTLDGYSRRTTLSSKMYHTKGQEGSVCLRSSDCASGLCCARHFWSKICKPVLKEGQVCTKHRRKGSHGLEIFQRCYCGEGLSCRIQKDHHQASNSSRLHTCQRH

`C=CCC(OC(C)=O)[C@@H]1[C@@H](N(Cc2ccc(-c3ccccc3)cc2)C(=O)c2ccc(-c3ccccc3)cc2)c2cc(OCCCO)ccc2N1C(=O)Cc1ccc(OC)cc1` (stereo not given in full): the composite z-score in test [1] was -0.322; in test [2] it was 0.0651; in [3], 0.026; in test [5] it was 0.035; in test [6], -0.0305; in [7], -0.25. Besides, the composite z-score in test [8] is 0.491; in [9] it was -0.345; in test [10] it was 1.28; in [11], 0.273; in test [13], 0.241; in test [14] it was 0.165. The composite z-score in test [15] was 0.229; in test [16] it was 0.164; in test [17] it was 0.011; in test [18] it was 0.0921; in test [19] it was -0.209; in test [20], 0.265. Further, the z-score in test [4] is -0.792 (inactive); in test [12] it was -1.57.
Consider `C[C@H]1COC(=O)[C@H](Cc2ccccc2)NC(=O)[C@@H](C)COC(=O)[C@H](Cc2ccccc2)NC1=O`, for which the composite z-score in test [1] is 0.692; in [2], -0.165; in test [3], -0.563; in test [5], 0.632; in [6], 0.847; in [7], 0.485. Further, the composite z-score was 0.897 in [8]; 1.11 in test [9]; -0.687 in test [10]; 0.844 in test [11]; 0.597 in test [13]; 0.359 in test [14]. Further, the composite z-score in test [15] is -0.589; in [16], -0.236; in test [17], 0.0711; in [18], -0.0026; in [19], 1; in test [20], 0.856. Besides, the z-score in test [4] was -1.67 (inactive); in [12] it was -0.0223.
In the case of `O=C1O[C@H](c2ccccc2)[C@H](c2ccccc2)N2[C@H]1[C@@H](C(=O)NC[C@H](O)c1ccccc1)[C@]1(C(=O)Nc3ccc(C#CC4(O)CCCCCC4)cc31)[C@H]2c1ccc(OCCO)cc1`, the composite z-score came to 1.03 in test [1]; 0.539 in [2]; 0.713 in test [3]; 0.599 in test [5]; 0.563 in test [6]; 0.0371 in [7]. The composite z-score in test [8] is 0.411; in test [9], 0.0407; in test [10], 0.0385; in [11], 1.27; in test [13], -0.12; in test [14], 0.67. Moreover, the composite z-score in test [15] was 0.623; in test [16], -0.0276; in test [17] it was -0.106; in test [18], 0.319; in test [19] it was 0.933; in test [20], 1.41. Also, the z-score in [4] was -0.717 (inactive); in test [12], -2.41.
In the case of `C=CCC1=C[C@H]2[C@H]([C@@H]3C=C[C@]2(CC=C)C(=O)[C@]32CO2)[C@@]2(CO2)C1=O`, the composite z-score was 1.29 in test [1]; -0.354 in [2]; -0.69 in test [3]; 1.14 in test [5]; -0.0104 in test [6]; 1.58 in test [7]. The composite z-score was 1.31 in [8]; 1.8 in test [9]; 1.9 in test [10]; -0.763 in [11]; 1.24 in [13]; -1.06 in [14]. Moreover, the composite z-score in test [15] was -2.27; in test [16], 0.133; in test [17], -0.1; in test [18], 2.17; in test [19], 0.163; in test [20] it was 0.345. Further, the z-score in test [4] is -0.414 (inactive); in test [12], -4.15.
As for `CC[C@H]1C2=C3C(CC[C@H]4C(OC)OC[C@](C)([C@@H]34)N(C(=O)OC(C)(C)C)C2)C(CO)C1CO` (stereo not given in full), the composite z-score in test [1] was 0.593; in test [2] it was 1.54; in test [3], 1.6; in [5], 0.754; in test [6] it was 1.16; in test [7] it was 0.194. Further, the composite z-score in test [8] was 1.07; in test [9], -0.212; in test [10], 0.828; in test [11], 1.37; in test [13], 0.221; in test [14] it was 2.27. For the same compound, the composite z-score is 1.38 in test [15]; 0.379 in [16]; -0.349 in [17]; -0.128 in test [18]; 2.23 in test [19]; 1.33 in [20]. In addition, the z-score in test [4] was -0.715 (inactive); in test [12] it was -0.996.
Consider `C=C(CCCC)/C(=C/C[C@H](OC(=O)c1ccncc1)c1cccc(OCCO)c1)c1cc(C(=O)OC)ccc1OC`, for which the composite z-score in test [1] is 0.169; in test [2], -0.166; in [3], -0.0107; in [5] it was 1.04; in test [6], 0.174; in test [7], -0.218. The composite z-score in test [8] is 0.611; in test [9] it was 0.347; in test [10], 0.868; in [11] it was 0.799; in test [13], 0.385; in [14], 0.267. Besides, the composite z-score in test [15] is -0.784; in test [16] it was 0.0394; in test [17], 0.14; in [18], -0.226; in test [19], 0.516; in test [20] it was 0.582. The results for the z-score in test [4] and in test [12] were -1.37 (inactive) and -2.61, respectively.
